Here are results for seven molecules from ChEMBL document CHEMBL1961873, “Compounds: GSK PKIS; Assays: Nanosyn kinase panel” (2012).

For orientation: inhibition means the change of the read-out against control, counted positive when it falls.

The target in test [1] is Mast/stem cell growth factor receptor Kit (Homo sapiens) (UniProt P10721). Particulars: at 1 µM.
Test [2] relates to Mast/stem cell growth factor receptor Kit (Homo sapiens), P10721 [D816V]. Particulars: at 0.1 µM.
Test [3] has the same test system. Particulars: at 1 µM.
The test system of test [4] is Mast/stem cell growth factor receptor Kit (Homo sapiens), P10721 [T670I]. Particulars: at 0.1 µM.
Test [5] shares this test system. Particulars: at 1 µM.
Test [6] relates to Mast/stem cell growth factor receptor Kit (Homo sapiens), P10721 [V560G]. Particulars: at 0.1 µM.
Test [7] shares this test system. Particulars: at 1 µM.
Test [8] addresses Tyrosine-protein kinase Lck (Homo sapiens) (UniProt P06239). Particulars: at 0.1 µM.
Test [9] has the same target. Particulars: at 1 µM.
Test [10] concerns the target Leukocyte tyrosine kinase receptor (Homo sapiens) (UniProt P29376). Particulars: at 0.1 µM.
Test [11] has the same target. Particulars: at 1 µM.
For test [12], the target named is Tyrosine-protein kinase Lyn (Homo sapiens) (UniProt P07948). Particulars: at 0.1 µM.
Test [13] shares this target. Particulars: at 1 µM.
Test [14] shares this target. Particulars: at 0.1 µM. The source holds these as a separate data set.
The target is the same in test [15]. Particulars: at 1 µM. The source holds these as a separate data set.
Test [16] has as its target T1, Tyrosine-protein kinase Mer (Homo sapiens) (UniProt Q12866).
T1 sequence (whole entry): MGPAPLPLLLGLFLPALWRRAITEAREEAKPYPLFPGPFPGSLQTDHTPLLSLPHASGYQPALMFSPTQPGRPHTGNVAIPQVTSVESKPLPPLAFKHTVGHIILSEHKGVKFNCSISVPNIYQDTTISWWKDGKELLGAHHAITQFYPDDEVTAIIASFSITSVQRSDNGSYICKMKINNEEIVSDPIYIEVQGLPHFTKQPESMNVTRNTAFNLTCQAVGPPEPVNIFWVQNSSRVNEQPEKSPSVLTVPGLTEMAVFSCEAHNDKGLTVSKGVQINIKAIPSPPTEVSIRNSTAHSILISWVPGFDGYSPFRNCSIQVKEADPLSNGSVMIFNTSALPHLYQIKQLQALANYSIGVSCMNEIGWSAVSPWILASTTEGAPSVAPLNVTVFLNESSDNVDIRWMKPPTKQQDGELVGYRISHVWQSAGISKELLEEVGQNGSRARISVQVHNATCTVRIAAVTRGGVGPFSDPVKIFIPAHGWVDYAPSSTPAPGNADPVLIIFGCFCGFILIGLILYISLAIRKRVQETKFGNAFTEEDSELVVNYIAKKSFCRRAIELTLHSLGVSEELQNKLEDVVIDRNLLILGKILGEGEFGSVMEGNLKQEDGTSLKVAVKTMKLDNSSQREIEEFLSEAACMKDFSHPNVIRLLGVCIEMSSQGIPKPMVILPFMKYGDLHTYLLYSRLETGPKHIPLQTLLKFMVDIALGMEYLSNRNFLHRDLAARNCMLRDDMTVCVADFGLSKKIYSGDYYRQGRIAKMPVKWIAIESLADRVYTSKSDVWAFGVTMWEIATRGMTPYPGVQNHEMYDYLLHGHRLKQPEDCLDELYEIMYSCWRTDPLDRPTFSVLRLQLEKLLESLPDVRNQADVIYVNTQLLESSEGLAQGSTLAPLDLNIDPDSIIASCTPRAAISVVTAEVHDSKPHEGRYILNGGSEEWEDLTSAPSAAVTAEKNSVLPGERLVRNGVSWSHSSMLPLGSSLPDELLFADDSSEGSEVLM
Particulars: at 0.1 µM.

Test [17] concerns the target T1, Tyrosine-protein kinase Mer (Homo sapiens). Particulars: at 1 µM.
Test [18] addresses Hepatocyte growth factor receptor (Homo sapiens) (UniProt P08581). Particulars: at 0.1 µM.
Test [19] shares this target. Particulars: at 1 µM.
The target of test [20] is T2, Muscle, skeletal receptor tyrosine-protein kinase (Homo sapiens) (UniProt O15146).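 Note: values are mean inhibition of MuSK from the GSK PKIS kinase screening panel.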
T2 sequence (whole entry): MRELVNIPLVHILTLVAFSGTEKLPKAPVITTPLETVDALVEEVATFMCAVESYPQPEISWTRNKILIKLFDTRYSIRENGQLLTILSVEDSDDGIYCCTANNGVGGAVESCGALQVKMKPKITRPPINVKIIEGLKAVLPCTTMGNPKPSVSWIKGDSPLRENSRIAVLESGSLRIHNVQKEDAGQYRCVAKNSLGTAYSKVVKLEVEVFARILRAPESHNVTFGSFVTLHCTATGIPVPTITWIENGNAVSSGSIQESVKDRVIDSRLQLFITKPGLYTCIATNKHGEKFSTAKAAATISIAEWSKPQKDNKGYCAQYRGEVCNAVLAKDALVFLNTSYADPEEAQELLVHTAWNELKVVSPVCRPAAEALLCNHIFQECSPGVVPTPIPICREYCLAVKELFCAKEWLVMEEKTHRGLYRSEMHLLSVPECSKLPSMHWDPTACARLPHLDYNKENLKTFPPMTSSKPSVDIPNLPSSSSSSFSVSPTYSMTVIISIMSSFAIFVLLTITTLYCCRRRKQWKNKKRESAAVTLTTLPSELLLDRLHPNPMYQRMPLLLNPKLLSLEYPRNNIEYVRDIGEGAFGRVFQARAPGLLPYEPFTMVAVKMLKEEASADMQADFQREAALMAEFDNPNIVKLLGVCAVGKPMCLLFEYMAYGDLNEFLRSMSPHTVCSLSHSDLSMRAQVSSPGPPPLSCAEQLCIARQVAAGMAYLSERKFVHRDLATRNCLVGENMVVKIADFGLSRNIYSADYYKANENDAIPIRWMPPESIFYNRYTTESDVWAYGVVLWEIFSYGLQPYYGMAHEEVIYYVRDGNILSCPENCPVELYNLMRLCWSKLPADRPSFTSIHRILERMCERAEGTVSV
Particulars: at 0.1 µM.

Chain of Tyrosine-protein kinase Lyn (Homo sapiens) (P07948 2-512 limits assumed): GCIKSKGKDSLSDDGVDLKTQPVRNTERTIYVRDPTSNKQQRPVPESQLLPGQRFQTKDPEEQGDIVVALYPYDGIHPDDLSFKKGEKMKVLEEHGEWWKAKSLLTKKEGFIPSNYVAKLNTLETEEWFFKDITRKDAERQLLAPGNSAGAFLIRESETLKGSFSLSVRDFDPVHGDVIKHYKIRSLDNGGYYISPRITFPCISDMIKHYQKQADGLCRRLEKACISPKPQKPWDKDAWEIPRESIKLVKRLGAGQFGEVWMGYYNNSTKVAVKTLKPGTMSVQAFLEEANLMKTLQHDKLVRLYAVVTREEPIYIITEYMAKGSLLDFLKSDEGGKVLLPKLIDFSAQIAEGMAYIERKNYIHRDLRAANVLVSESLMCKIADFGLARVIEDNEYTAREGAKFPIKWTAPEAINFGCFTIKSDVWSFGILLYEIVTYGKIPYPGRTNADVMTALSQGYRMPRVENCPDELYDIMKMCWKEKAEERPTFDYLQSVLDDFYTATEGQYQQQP
Chain of Leukocyte tyrosine kinase receptor (Homo sapiens) (P29376 whole entry): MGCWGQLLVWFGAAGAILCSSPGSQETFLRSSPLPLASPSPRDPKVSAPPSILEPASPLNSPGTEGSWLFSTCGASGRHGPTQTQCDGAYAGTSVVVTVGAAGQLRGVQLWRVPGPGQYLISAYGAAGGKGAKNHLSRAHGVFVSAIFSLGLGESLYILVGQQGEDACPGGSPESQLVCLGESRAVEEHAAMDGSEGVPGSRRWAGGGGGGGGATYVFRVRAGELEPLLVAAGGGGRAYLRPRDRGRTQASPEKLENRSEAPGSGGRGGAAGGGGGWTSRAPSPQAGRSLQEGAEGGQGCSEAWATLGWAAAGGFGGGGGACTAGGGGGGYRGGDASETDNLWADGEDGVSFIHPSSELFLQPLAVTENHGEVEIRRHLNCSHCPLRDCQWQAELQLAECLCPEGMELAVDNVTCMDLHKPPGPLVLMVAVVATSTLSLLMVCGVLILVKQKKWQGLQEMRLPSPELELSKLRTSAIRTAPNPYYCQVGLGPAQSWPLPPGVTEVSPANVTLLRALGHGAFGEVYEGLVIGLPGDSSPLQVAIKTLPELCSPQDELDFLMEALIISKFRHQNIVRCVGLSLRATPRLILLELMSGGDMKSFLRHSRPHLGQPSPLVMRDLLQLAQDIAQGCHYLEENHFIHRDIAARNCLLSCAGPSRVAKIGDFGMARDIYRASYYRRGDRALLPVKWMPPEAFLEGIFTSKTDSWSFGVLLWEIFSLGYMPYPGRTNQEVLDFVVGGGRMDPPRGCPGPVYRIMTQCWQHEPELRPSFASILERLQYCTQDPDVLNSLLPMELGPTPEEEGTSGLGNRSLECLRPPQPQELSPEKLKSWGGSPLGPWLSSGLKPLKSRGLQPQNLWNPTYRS
Chain of Mast/stem cell growth factor receptor Kit (Homo sapiens), P10721 [T670I] (P10721 whole entry T670I): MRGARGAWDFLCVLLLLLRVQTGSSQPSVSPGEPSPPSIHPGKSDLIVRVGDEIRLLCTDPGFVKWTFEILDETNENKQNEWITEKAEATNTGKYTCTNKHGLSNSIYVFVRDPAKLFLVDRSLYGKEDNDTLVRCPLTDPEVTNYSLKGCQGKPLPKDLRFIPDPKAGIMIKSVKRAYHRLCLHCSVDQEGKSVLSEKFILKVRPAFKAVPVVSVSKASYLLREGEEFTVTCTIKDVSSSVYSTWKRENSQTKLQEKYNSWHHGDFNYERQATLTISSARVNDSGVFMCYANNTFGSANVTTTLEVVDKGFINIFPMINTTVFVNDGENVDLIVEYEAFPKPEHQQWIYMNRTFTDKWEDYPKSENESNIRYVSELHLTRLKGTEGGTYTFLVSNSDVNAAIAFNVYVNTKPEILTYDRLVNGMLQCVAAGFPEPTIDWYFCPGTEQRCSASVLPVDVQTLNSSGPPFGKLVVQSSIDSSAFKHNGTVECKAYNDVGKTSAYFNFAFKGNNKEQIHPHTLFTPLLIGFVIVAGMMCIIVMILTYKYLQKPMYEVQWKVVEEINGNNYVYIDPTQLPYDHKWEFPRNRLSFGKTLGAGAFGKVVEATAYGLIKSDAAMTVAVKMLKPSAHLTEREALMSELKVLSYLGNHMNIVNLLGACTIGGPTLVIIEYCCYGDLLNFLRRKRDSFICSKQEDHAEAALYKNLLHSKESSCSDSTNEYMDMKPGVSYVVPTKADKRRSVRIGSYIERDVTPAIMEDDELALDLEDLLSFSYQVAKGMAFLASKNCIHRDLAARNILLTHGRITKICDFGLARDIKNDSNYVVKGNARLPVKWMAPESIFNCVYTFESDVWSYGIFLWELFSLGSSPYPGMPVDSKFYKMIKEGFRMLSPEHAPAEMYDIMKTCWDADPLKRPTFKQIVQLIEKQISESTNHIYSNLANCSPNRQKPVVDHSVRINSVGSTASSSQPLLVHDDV
Chain of Mast/stem cell growth factor receptor Kit (Homo sapiens), P10721 [V560G] (P10721 whole entry V560G): as the sequence (P10721 whole entry T670I) above, with V560G, I670T counted along it
Chain of Mast/stem cell growth factor receptor Kit (Homo sapiens), P10721 [D816V] (P10721 whole entry D816V): as the sequence (P10721 whole entry T670I) above, with I670T, D816V counted along it
Chain of Tyrosine-protein kinase Lck (Homo sapiens) (P06239 2-509 limits assumed): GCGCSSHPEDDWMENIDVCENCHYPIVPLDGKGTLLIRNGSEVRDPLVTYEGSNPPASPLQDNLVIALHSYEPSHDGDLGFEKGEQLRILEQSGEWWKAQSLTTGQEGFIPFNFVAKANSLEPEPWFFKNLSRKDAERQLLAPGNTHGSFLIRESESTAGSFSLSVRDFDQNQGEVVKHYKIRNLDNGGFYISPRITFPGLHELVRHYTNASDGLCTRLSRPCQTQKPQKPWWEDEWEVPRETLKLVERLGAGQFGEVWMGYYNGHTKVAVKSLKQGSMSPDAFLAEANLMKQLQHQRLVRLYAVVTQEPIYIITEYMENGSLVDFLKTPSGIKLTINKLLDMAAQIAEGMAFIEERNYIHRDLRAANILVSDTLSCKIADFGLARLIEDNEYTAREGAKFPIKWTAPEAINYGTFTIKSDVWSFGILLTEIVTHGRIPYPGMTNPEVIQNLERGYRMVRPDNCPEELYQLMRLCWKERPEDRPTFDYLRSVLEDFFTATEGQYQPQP
Chain of Hepatocyte growth factor receptor (Homo sapiens) (P08581 whole entry): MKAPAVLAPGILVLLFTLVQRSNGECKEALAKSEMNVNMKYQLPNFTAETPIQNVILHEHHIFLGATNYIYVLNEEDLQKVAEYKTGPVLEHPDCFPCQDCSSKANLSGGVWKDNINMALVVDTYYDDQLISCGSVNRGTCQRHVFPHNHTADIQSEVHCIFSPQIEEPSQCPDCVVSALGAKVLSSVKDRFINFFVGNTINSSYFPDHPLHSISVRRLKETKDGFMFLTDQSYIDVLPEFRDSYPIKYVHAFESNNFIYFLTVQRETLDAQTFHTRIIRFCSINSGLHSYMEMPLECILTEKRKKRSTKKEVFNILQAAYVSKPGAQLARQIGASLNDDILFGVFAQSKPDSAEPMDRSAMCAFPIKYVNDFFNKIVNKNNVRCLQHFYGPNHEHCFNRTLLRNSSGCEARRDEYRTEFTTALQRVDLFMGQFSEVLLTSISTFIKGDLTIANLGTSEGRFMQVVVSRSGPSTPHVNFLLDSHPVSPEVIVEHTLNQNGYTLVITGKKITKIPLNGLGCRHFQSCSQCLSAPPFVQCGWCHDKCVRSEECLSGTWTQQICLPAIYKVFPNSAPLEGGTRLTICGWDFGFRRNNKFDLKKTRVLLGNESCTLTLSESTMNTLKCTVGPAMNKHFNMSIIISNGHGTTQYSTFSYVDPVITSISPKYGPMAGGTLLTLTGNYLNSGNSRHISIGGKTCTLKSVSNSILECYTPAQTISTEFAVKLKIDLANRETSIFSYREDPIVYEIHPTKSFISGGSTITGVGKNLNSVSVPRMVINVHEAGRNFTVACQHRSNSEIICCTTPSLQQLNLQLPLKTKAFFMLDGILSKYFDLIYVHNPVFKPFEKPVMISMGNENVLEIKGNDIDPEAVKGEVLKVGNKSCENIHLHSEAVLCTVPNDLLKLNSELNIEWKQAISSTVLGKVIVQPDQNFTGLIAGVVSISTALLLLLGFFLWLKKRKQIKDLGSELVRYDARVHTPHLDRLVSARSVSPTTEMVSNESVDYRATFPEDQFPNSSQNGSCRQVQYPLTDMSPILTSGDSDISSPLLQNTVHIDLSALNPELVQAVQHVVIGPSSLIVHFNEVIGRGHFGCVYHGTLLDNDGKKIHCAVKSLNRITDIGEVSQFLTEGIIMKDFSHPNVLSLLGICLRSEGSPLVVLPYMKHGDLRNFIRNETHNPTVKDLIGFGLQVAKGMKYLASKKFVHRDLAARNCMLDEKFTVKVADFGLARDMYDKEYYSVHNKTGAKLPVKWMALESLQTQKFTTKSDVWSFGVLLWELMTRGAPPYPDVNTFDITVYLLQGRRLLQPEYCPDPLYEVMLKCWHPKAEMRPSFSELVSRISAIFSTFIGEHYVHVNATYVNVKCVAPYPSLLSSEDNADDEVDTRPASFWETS
Chain of Mast/stem cell growth factor receptor Kit (Homo sapiens) (P10721 whole entry): as the sequence (P10721 whole entry T670I) above, with I670T counted along it

In the case of `COc1ccc2c(-c3ccnc(Nc4cccc(OC(F)(F)F)c4)n3)cnn2n1`, the inhibition in test [1] was 45.9%; in [2] it was 7.04%; in test [3], 6.99%; in test [4], 2.93%; in test [5], 11.2%; in [6], -0.57%. Besides, the inhibition in test [7] is 5.63%; in test [8] it was 1.54%; in test [9], 5.72%; in [10] it was 3.12%; in test [11] it was 4.46%; in test [12], 7.95%. Also, the inhibition in [13] was 9.21%; in test [14] it was 3.18%; in test [15], 7.1%; in test [16], 1.44%; in test [17], 2.89%; in [18], 4.94%. Besides, the inhibition was 15.7% in [19] and 5.85% in test [20].

For the molecule `Fc1ccc(-c2nn3ncccc3c2-c2ccnc(Nc3ccc4c(c3)OCCO4)n2)cc1`, the inhibition in test [1] was determined as 91.9%; in [2] it was 3.55%; in test [3] it was 4.13%; in test [4], 5.56%; in [5], 27.3%; in [6] it was 16.3%. Also, the inhibition was found to be 64.5% in [7]; 44.7% in test [8]; 85.1% in test [9]; 3.99% in test [10]; 5.5% in test [11]; 32.5% in test [12]. The inhibition in test [13] was found to be 78.8%; in test [14], 26%; in test [15], 72.7%; in test [16], 5.86%; in test [17], 31.5%; in [18], 4.89%. The inhibition came to 10.7% in test [19] and 3.02% in test [20].

With `COc1ccc2[nH]c3c4[nH]c5ccc(OC)cc5c4c4c(c3c2c1)C(=O)NC4=O`, the inhibition in [1] stood at 79.9%; in [2], 31.6%; in [3], 75.4%; in [4], 6.78%; in test [5], 44.2%; in test [6], 3.53%. The inhibition turned out to be 31.2% in test [7]; 4.72% in [8]; 21.1% in [9]; 37.8% in test [10]; 78.3% in [11]; 10.8% in [12]. Moreover, the inhibition in test [13] was determined as 35.3%; in test [14], 7.67%; in [15], 31.5%; in test [16] it was 10.7%; in test [17] it was 50.1%; in test [18] it was 10.5%. The inhibition in test [19] stood at 19.8%; in [20], 4.97%.

On to `[O-][S+]1CCN(Cc2ccc(-c3ccc4ncnc(Nc5ccc(OCc6cccc(F)c6)c(Cl)c5)c4c3)o2)CC1`, for which the inhibition is 10.1% in test [1]; 6.9% in test [2]; 3.81% in test [3]; 2.75% in test [4]; 5.16% in test [5]; -2.67% in [6]. Moreover, the inhibition was -0.28% in [7]; 2.85% in test [8]; 8.2% in [9]; 7.04% in [10]; 7.31% in test [11]; 6.15% in [12]. For the same molecule, the inhibition in test [13] worked out at 8.63%; in test [14], 5.42%; in test [15], 7.66%; in test [16] it was 2.54%; in test [17] it was 31%; in [18], 11.9%. Also, the inhibition in test [19] was found to be 10.6%; in [20], 3.52%.

For `Fc1ccc(-c2nn3ccccc3c2-c2ccncc2)cc1`, the inhibition was 12.1% in test [1]; -1.36% in test [2]; -0.05% in test [3]; -0.12% in [4]; 1.47% in test [5]; -1.06% in [6]. The inhibition in [7] came out at 1.71%; in test [8] it was 1.24%; in test [9], 5.7%; in test [10], 1.27%; in test [11] it was 0.03%; in [12], 0.64%. The inhibition in test [13] is 6.12%; in [14], 0.28%; in [15], 4.71%; in [16], 1.48%; in [17], 2.6%; in [18], -1.86%. In addition, the inhibition amounted to 3.37% in [19] and 3.06% in [20].

Turning to `N#Cc1c(NC(=O)c2ccc(F)cc2)sc2c1CCCC2`, the inhibition in test [1] is 5.86%; in test [2] it was -0.47%; in [3], 2.78%; in test [4] it was -0.92%; in test [5] it was 1.72%; in test [6], -0.83%. Further, the inhibition came out at 0.9% in test [7]; 0.7% in test [8]; 0.45% in [9]; 1.24% in test [10]; 0.33% in test [11]; 0.87% in test [12]. Further, the inhibition in [13] is 2.77%; in test [14], 0.6%; in test [15], 2.84%; in [16], -0.51%; in test [17], 0.78%; in [18], 1%. Besides, the inhibition in test [19] came to 2.01%; in test [20] it was 1.9%.

Turning to `NS(=O)(=O)c1ccc(N/N=C2\C(=O)Nc3ccc4ncccc4c32)cc1`, the inhibition in [1] was found to be 90.7%; in [2], 5.95%; in test [3], 23.6%; in test [4], 10.2%; in test [5] it was 69.4%; in [6] it was 3.66%. In addition, the inhibition in test [7] came out at 36.8%; in test [8], 5.5%; in test [9] it was 30.1%; in test [10], 2.17%; in test [11] it was 10.1%; in test [12] it was 8.74%. The inhibition was found to be 44.3% in [13]; 6.92% in test [14]; 40% in [15]; 1.59% in test [16]; 17.5% in test [17]; 4.71% in test [18]. Further, the values for the inhibition in test [19] and in test [20] were 19.4% and 11.3%, respectively.
